Compound activity from PubChem BioAssay.
Only some compounds are listed: those with a hit (about 2.8% of all), similar ones and a draw of the others.
WRN helicase inh – qHTS for Inhibitors of WRN Helicase | AID 651768, 2012 | Bifunctional 3'-5' exonuclease/ATP-dependent helicase WRN (Homo sapiens), Q14191 | actives 0.46% (n = 360,000) | WRN helicase unwinding, fluorescent forked duplex, kinetic | Potency, µM (doses to about 114 µM), without a hit: top-dose activity change, negative = inhibition, usual class: inhibitors; further: potency means the concentration at half of the fitted maximal effect; on the % scale 0 is the no-effect control and ±100 the full control effect; nearly all actives have a fitted effect of over 55% in size
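Kinetic fluorescence helicase assay: unwinding of a quenched forked DNA duplex (100 nM final) with 2 mM ATP final raises red fluorescence (525/598 nm). Compounds sat 15 min at room temperature with 20 nM WRN beforehand.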
Pol kappa inh – qHTS for Inhibitors of Polymerase Kappa | purified Pol kappa, fluorescent DNA synthesis assay, 10 min | Potency, µM (titrated, usually from 107 µM), inactives show at the top dose activity, negative = inhibition, hits mostly inhibitors | DNA polymerase kappa (Homo sapiens), Q9UBT6 | actives 0.53% (n = 400,000) | AID 588579, 2011; further: potency means the concentration at half of the fitted maximal effect; on the % scale 0 is the no-effect control and ±100 the full control effect
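First, compounds were pin-transferred onto 10 nM Pol kappa. After 15 min at room temperature, substrate was added to 50 nM final. Fluorescence was then measured kinetically at 0 and 10 min.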
PI5P4Ka inh – qHTS for Inhibitors of phosphatidylinositol 5-phosphate 4-kinase (PI5P4K). Phosphatidylinositol 5-phosphate 4-kinase type-2 alpha (Homo sapiens), P48426. PI5P4Kalpha enzyme, ADP-Glo luminescence, 60 min; active compounds read low. max response, %. actives 1.2% (n = 330,000). AID 652105, 2013; active means max response of -50% or lower; inconclusive means between -30% and -50%; inactive means -30% or higher; further: value at the top dose of about 77 µM; on the % scale 0 is the no-effect control and ±100 the full control effect
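Luminescence from ADP-Glo served as readout of PI5P4Kalpha activity in a qHTS format. Reaction: enzyme, substrate, compound, ATP at 5 microM final, 60 min at RT.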
POLI inh – qHTS for Inhibitors of Polymerase Iota; Potency, µM (top dose mostly 115 µM), without a hit: top-dose activity, negative = inhibition, usual class: inhibitors; Pol iota fluorescent replication assay, 10 min; DNA polymerase iota (Homo sapiens), Q9UNA4; actives 1% (n = 390,000); further: potency means the concentration at half of the fitted maximal effect
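Fluorescent replication assay read twice, at 0 min and 10 min after adding 50 nM (final) substrate. Enzyme (10 nM) and compounds were first incubated 15 min at room temperature; enzyme-free buffer wells were negative controls.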
POLB inh – qHTS Assay for Inhibitors of DNA Polymerase Beta; Potency, µM (top dose mostly 114 µM), inactives show at the top dose activity change, negative = inhibition, actives largely listed as inhibitors; Pol beta primer extension/strand displacement, fluorescence kinetic; actives 1.3% (n = 340,000); P06746; further: potency means the concentration at half of the fitted maximal effect; on the % scale 0 is the no-effect control and ±100 the full control effect
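Human Pol beta at 10 nM; strand-displacement substrate 50 nM final. Compound exposure 15 min at room temperature before start, reaction 10 min at room temperature.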
Pol eta inh – qHTS for Inhibitors of Polymerase Eta | DNA polymerase eta (Homo sapiens), Q9Y253 | recombinant Pol eta, fluorescent DNA replication assay | AID 588591, 2011 | Potency, µM (highest dose often 114 µM), for the others: top-dose activity change, negative = inhibition, hits mostly inhibitors | actives 1.2% (n = 390,000); further: potency means the concentration at half of the fitted maximal effect; on the % scale 0 is the no-effect control and ±100 the full control effect
Target sequence (Q9Y253 whole entry, looked up): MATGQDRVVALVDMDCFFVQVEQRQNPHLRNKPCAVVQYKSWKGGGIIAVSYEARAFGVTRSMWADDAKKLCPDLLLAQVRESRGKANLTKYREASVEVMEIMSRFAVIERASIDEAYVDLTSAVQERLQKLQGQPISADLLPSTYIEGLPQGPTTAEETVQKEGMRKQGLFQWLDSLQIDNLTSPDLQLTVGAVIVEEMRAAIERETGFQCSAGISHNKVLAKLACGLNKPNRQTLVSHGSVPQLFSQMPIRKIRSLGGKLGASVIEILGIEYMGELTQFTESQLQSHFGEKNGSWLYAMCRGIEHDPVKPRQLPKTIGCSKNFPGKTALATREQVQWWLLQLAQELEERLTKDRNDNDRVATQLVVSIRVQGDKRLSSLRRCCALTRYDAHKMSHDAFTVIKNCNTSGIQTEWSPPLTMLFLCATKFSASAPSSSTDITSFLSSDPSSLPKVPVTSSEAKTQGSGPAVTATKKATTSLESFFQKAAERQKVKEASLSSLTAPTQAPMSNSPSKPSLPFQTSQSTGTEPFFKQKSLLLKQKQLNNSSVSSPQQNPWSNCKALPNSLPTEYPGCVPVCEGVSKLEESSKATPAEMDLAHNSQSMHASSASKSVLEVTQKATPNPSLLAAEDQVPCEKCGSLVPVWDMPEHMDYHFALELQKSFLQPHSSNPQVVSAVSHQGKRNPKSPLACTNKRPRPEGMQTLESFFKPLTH
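Pol eta at 10 nM preincubated with compounds 15 min at room temperature; reaction started with fluorescent substrate (50 nM final) and read kinetically at 0 and 10 min.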
The depositor's hits bear a star; ? = inconclusive; . = not tested or not shown; [ ] = remark or other dose. Unless noted, the call rests on the fitted dose curve; in most records, active means well fitted curve in the direction sought with a large enough effect; inconclusive means small, poorly fitted or top-dose-only effect, or another doubt; inactive means no such curve, though single readings can be large; an effect the other way counts as inactive or inconclusive.

SMILES	WRN helicase inh	Pol kappa inh	PI5P4Ka inh	POLI inh	POLB inh	Pol eta inh
COc1ccc(CNC(=O)COC(=O)CN2C(=O)C3CC=CCC3C2=O)cc1 (stereo unspecified)	-5.0%	-13.5%	3.7	-12.9%	.	-1.3%
CCOc1cccc(C(=O)NC(=S)Nc2ccc(Cl)cc2C(=O)O)c1	-18.9%	-14.4%	-59.8*	68.8%	22.9%	-10.0%
O=c1cc(CSc2n[nH]c(-c3ccncc3)n2)nc2sccn12	-0.3%[11.6 µM]	?	?	50.1µM*	10µM*	?
COc1ccc(CCNC(=O)CCS(=O)(=O)c2ccc3c(c2)NC(=O)CO3)cc1OC	-5.9%	-2.7%	0.4	-6.0%	25.5%	0.4%
O=C(CSc1nnnn1C1CC1)N1CCN(c2ccc(O)cc2)CC1	-1.7%[11.6 µM]	?	-5.5	44.7µM*	.	?
C=CCn1c(=O)c(CCC(=O)Nc2ccc(N3CCOCC3)cc2)nc2cc(C(F)(F)F)ccc21	-0.3%[11.6 µM]	?	-53.2*	?	5.8%	79.4µM*
CN(C)[C@H]1CCN([C@@H]2CS(=O)(=O)N[C@H]2COCc2ccccc2)C1	6.5%	.	2.8	.	.	.
COc1ccc(CCN2C(=O)CN(C3CCCCCC3)C(=O)C2c2ccc(C)cc2)cc1OC (stereo unspecified)	.	-2.9%[60.1 µM]	.	18.8%	2.4%	-21.0%
CSCCC(NC(=O)c1ccccc1)C(=O)OCC(=O)NCc1ccco1 (stereo unspecified)	-13.7%	-20.6%	-3.3	70.8µM*	.	?
CC(Oc1cc2oc(=O)cc(-c3ccccc3)c2cc1Cl)C(=O)NCC1CCC(C(=O)O)CC1 (stereo unspecified)	0.6%	15.0%	-0.8	-18.5%	18.6%	-6.3%
O=C(O)C1Nc2c(C(=O)N3CCOCC3)cccc2C2C=CCC12 (stereo unspecified)	56.2µM*	44.7µM*	-61.7*	11.2µM*	20µM*	3.16µM*
Cc1ccc(C)c(C2=NNC(=O)CC2)c1	3.3%	-15.2%	-5.7	0.2%[58.9 µM]	.	-16.5%
CCOC(=O)c1nn2c(C(F)(F)F)cc(-c3ccc(OC)cc3)nc2c1Br	-2.0%	10.5%	0.6	-2.0%	?	31.6µM*
COc1ccc(-c2nc(C)c(CCNC(=O)C(=O)Nc3cccc(F)c3)s2)cc1OC	.	-10.3%[60.1 µM]	.	-33.8%	2.9%	-15.4%
Cc1cccc2c(=O)cc(CSc3ccccc3NC(=O)C(C)(C)C)[nH]c12	.	-8.6%[60.1 µM]	.	-24.0%	-9.6%	-10.2%
CCOC(=O)C(Cc1c[nH]c2ccccc12)NC(=O)c1ccccc1Br (stereo unspecified)	-22.8%	-11.3%	-1.0	124.1%	8.4%	-18.2%
O=C(Nc1cnn(Cc2ccc(F)cc2)c1)c1cnccn1	1.6%	-4.7%	8.2	7.3%	1.1%	-16.4%
CC(C(=O)Nc1ccc(O)cc1C(=O)O)N1C(=O)/C(=C\c2cccs2)SC1=S (stereo unspecified)	-4.1%[11.6 µM]	?	?	?	?	22.4µM*
Cc1ccc(CNC(=O)Cn2nnc(C(=O)Nc3cccc(C)c3C)c2N)cc1	-4.0%	-5.4%	-2.2	13.3%	2.4%	-18.5%
O=c1ccsn1Cc1ccccc1	50.1µM*	-0.2%	?	25.1µM*	4.2%	-14.1%
COC(CNC(=O)c1coc2nc3ccccc3nc12)OC	-5.3%	-18.8%	-2.2	-29.9%	6.7%	-8.8%
CC(C)Nc1ccc(Nc2ccnc3cc4ccccc4cc23)cc1	35.5µM*	?	-19.5	?	14.1µM*	-17.7%
COc1ccc(Cl)c(Cn2cnc3c(cnn3C(C)(C)C)c2=O)c1	.	-18.6%	.	5.2%	.	.
COc1ccc(/C=C(\C#N)C(=O)NCCc2ccccc2)cc1OCc1ccccc1	-3.1%	1.9%	-7.5	10.2%	-2.8%	-20.6%
O=C(O)C1CCCC1	.	28.2µM*	.	?	.	.
SMILES	WRN helicase inh	Pol kappa inh	PI5P4Ka inh	POLI inh	POLB inh	Pol eta inh
Cc1ccc(NNS(=O)(=O)c2ccc(C)cc2)cc1	?	-15.6%	-62.6*	?	1.6%	-12.9%
CCc1ccccc1NC(=O)CCS(=O)(=O)c1ccc(OC)cc1	-7.8%	-18.9%	-10.3	30.8%	35.5µM*	?
O=C(CSC1=NCCS1)Nc1nc2c(s1)CCCC2	-27.8%	-15.9%	?	-8.0%	56.2µM*	-10.5%
N#C/C(=C\c1ccc(OCc2ccccc2)cc1)C(=O)Nc1ccc(C(=O)O)cc1	-4.0%	-5.7%	-12.3	?	2.2%	-16.5%
Cn1nc(-c2ccc(Cl)cc2)c2cc(C(=O)NCCCN3CCCC3)sc21	58.7%	-25.0%	6.4	?	50.1µM*	9.5%
CCc1nn(CCCC(=O)NC2CCCCC2C)c(=O)c2cc3occc3n12 (stereo unspecified)	1.8%	.	0.4	.	.	-3.6%
Cc1ccc(S(=O)(=O)/N=C2/C=C(Sc3ncn[nH]3)C(=O)c3ccccc32)cc1	31.6µM*	-35.0%	-99.9*	1.12µM*	?	3.55µM*
Cc1ccc(-c2ccc(C(=O)Nc3ccccc3)o2)c2ccccc12	-11.5%	-4.3%	7.7	-2.5%	14.2%	-17.3%
COc1cc(/C=N/NC(=O)c2ccc([N+](=O)[O-])cc2Cl)cc(Br)c1O	-32.0%[57.1 µM]	-3.5%	8.2	13.9%	2.1%	-16.8%
CN(C)CCCNc1ccc(S(N)(=O)=O)cc1[N+](=O)[O-]	8.6%	-12.4%	-4.6	-0.2%	82.7%	-7.9%
Cc1c(NS(=O)(=O)c2cc(C(=O)NCCN(C)C)ccc2Cl)c(=O)n(-c2ccccc2)n1C	-16.5%	?	-7.3	?	44.7µM*	-25.7%
CC(=O)OC[C@@H]1CN(Cc2ccccc2)C[C@H](n2cnc3c(NC4CC4)ncnc32)O1	3.3%	.	-4.4	.	.	.
Cc1cccc(OCC(O)CN2CCOCC2)c1 (stereo unspecified)	3.9%	3.0%	3.8	19.1%	45.2%	-13.8%
Cc1cc(C)c2c(c1)C1C=CCC1C(C(=O)O)N2 (stereo unspecified)	.	28.2µM*	.	?	.	.
CCOc1ccc(S(=O)(=O)NCC(c2ccco2)S(=O)(=O)c2ccc(F)cc2)cc1 (stereo unspecified)	.	-6.8%[60.1 µM]	.	10.8%	13.0%	-18.1%
Cc1ccc(-c2ccc(/C=C3/NC(=O)NC3=O)o2)cc1[N+](=O)[O-]	-28.8%	?	-10.3	50.1µM*	-4.0%	?
COc1cccc(/C=N/Nc2nc(Nc3ccc([N+](=O)[O-])cc3)nc(N3CCCC3)n2)c1O	50.1µM*	14.1µM*	?	?	?	22.4µM*
Cc1ccc(NC(=O)c2ccccc2)cc1-n1cnnn1	8.1%	-4.0%	0.9	25.9%	31.6µM*	-14.1%
